Measurements: PubChem BioAssay (Tox21)
Records with an inconclusive call do not appear. Where a structure was tested more than once in an assay, its records may differ in their call. Active and inactive are the calls of the source. Unless noted, the call rests on the fitted dose curve; in most records, active means well fitted curve in the direction sought with a large enough effect in the repeat runs; inconclusive means weak or mixed curves; inactive means no such curve, though single readings can be large; an effect the other way counts as inactive or inconclusive.

What was measured:
[1] = qHTS assay to identify small molecule agonists of the vitamin D receptor (VDR) signaling pathway - cell viability counter screen (AID 743224); further: nearly all actives have a fitted effect of over 50% in size; further: potency means the concentration at half of the fitted maximal effect
In short: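 VDR-bla cells, 4 h after plating, exposed to compounds for 16 h at 37C; viability then read in the same wells as CellTiter-Glo luminescence after 30 min at room temperature, following the bla FRET read.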

[2] = qHTS assay to identify small molecule antagonists of the vitamin D receptor (VDR) signaling pathway - cell viability counter screen (AID 743225); further: nearly all actives have a fitted effect of over 50% in size
In short: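 HEK293T VDR-bla; cpd + 1a,25-(OH)2D3 3 nM final, 16 h 37C/5% CO2; B/G FRET substrate 2 h RT; then CellTiter-Glo 30 min RT, luminescence.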

[3] = qHTS assay to identify small molecule agonists of the endoplasmic reticulum stress response signaling pathway (AID 1159516; active means well fitted activation curve with a large enough effect in the signal ratio in the repeat runs, not every such curve was filed as active; the % refers to the signal ratio)
In short: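 CellSensor ESRE-bla HeLa cells, 1,500 per well, plated overnight, then exposed to compounds for 5 hr at 37 C. Beta-lactamase reporter read with LiveBLAzer B/G FRET substrate after 2 hr at room temperature, 405 nm excitation, 460 and 530 nm emission.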

[4] = qHTS assay to identify small molecule agonists of the endoplasmic reticulum stress response signaling pathway - cell viability counter screen (AID 1159517; calls by dose curve; further: nearly all actives have a fitted effect of over 50% in size; further: potency means the concentration at half of the fitted maximal effect)
In short: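 ESRE-bla HeLa cells, 1,500 per well, seeded overnight then treated with compounds for 5 hr at 37 C. After the beta-lactamase read, viability in the same wells is measured by CellTiter-Glo luminescence after 30 min at room temperature.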

[5] = qHTS assay to identify small molecule antagonists of the retinoid-related orphan receptor gamma (ROR-gamma) signaling pathway - cell viability counter screen (AID 1159520); further: nearly all actives have a fitted effect of over 50% in size; further: potency means the concentration at half of the fitted maximal effect
In short: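 Tet-on ROR gamma CHO cells were given compounds for 2 hr, then doxycycline hyclate at 1 uM final, and incubated 16 hr at 37 C. Viability was measured as ATP content by CellTiter-Glo luminescence.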

[6] = molecular target: Nuclear receptor ROR-gamma (Homo sapiens) (UniProt P51449); assay: qHTS assay to identify small molecule antagonists of the retinoid-related orphan receptor gamma (ROR-gamma) signaling pathway (AID 1159521; further: nearly all actives have a fitted effect of over 50% in size; further: potency means the concentration at half of the fitted maximal effect)
In short: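 Cells were plated, rested 4 h at 37 C, exposed to compounds for 2 h, then given 1 uM final doxycycline hyclate to induce RORγ expression. After 16 h, ONE-Glo luminescence from the ROR response element reporter was measured.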

[7] = qHTS assay to identify small molecule agonists of the AP-1 signaling pathway - cell viability counter screen (AID 1159525; calls by dose curve; further: nearly all actives have a fitted effect of over 55% in size; further: potency means the concentration at half of the fitted maximal effect)
In short: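 AP-1-bla ME-180 cells in Opti-MEM with 0.5% dialyzed FBS, compound exposure 5 h at 37 C in 15-point titration. Viability read in the same wells as ATP content by CellTiter-Glo luminescence, normalised to tetra-n-octylammonium bromide and DMSO controls.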

[8] = qHTS assay to identify small molecule agonists of the AP-1 signaling pathway (AID 1159526; calls by dose curve; further: potency means the concentration at half of the fitted maximal effect)
[9] = molecular target: Retinoic acid receptor RXR-alpha (Homo sapiens) (UniProt P19793); assay: qHTS assay to identify small molecule agonists of the RXR signaling pathway (AID 1159527; calls by dose curve; further: nearly all actives have a fitted effect of over 35% in size)
In short: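 Cells plated at 2,000/well, rested 5 hr at 37 C, pin-dosed with DMSO compound solutions, incubated 16 hr, then loaded with B/G FRET substrate for 2 hr at RT before dual-emission fluorescence reading.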

[10] = qHTS assay to identify small molecule agonists of the RXR signaling pathway - cell viability counter screen (AID 1159529); further: nearly all actives have a fitted effect of over 50% in size; further: potency means the concentration at half of the fitted maximal effect
In short: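 Steps: seed RXR-alpha-UAS-bla HEK 293T cells in assay medium containing 2% charcoal-stripped FBS; incubate 5 hr; add compounds in DMSO; incubate 16 hr at 37 C; after the bla read, add CellTiter-Glo and read luminescence at 30 min.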

[11] = qHTS assay to identify small molecule antagonists of the retinoid acid receptor (RAR) signaling pathway - cell viability counter screen (AID 1159551); further: nearly all actives have a fitted effect of over 35% in size; further: potency means the concentration at half of the fitted maximal effect
In short: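 C3RL4 RARE-luciferase cells, 1,000/well, incubated overnight, then dosed with compound plus 1 uM retinol (final). After 6 hr at 37 C, viability read by CellTiter-Glo ATP luminescence following 30 min at room temperature.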

[12] = qHTS assay to identify small molecule antagonists of the retinoic acid receptor (RAR) signaling pathway (AID 1159552; further: nearly all actives have a fitted effect of over 50% in size; further: potency means the concentration at half of the fitted maximal effect)
In short: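 Retinol at 1 uM final stimulated RARE-luciferase expression in C3RL4 cells exposed to test compounds for 6 hr at 37 C. Reduced luminescence, read 30 min after detection reagent, indicated pathway antagonism.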

[13] = qHTS assay to identify small molecule agonists of the retinoic acid receptor (RAR) signaling pathway (AID 1159553); further: potency means the concentration at half of the fitted maximal effect
In short: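 C3RL4 RARE-luciferase cells were seeded at 1,000/well and grown overnight at 37 C, then exposed to compounds for 6 hr at 37 C, 5% CO2. Luciferase reagent was added and luminescence was read after 30 min at room temperature.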

Measured: Potency

Retinoic acid receptor RXR-alpha (Homo sapiens), sequence (P19793 whole entry, looked up): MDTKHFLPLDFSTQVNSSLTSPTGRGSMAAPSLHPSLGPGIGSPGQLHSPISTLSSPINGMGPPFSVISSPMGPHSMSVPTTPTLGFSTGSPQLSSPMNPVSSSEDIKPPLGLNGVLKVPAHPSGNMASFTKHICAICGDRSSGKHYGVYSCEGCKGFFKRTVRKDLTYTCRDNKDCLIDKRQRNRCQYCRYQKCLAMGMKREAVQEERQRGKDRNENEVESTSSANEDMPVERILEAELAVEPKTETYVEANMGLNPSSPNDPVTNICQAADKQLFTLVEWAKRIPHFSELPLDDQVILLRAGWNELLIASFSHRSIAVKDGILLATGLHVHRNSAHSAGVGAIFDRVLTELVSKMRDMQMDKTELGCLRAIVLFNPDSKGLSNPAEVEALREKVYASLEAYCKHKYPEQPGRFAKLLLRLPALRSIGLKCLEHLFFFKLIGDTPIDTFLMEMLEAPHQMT

c1ccc(CSCc2ccccc2)cc1
not listed: [13]
inactive: all other assays above

ON=C1CCCC1
not listed: [1] | [3] | [5] | [6] | [10]
inactive: all other assays above

N/C(=N\N=C\c1ccc(Cl)cc1)N/N=C/c1ccc(Cl)cc1
active: [1] 26.6 µM | [4] 23.9 µM | [7] 13.4 µM | [10] 19 µM
inactive: [13]

O=C1c2c(O)ccc(Nc3ccc(CCO)cc3)c2C(=O)c2c([N+](=O)[O-])ccc(O)c21
inactive: [1] | [2] | [4] | [6] | [7] | [10] | [12]

C[C@H](CCC(=O)O)[C@H]1CC[C@H]2[C@@H]3CC[C@@H]4C[C@H](O)CC[C@]4(C)[C@H]3CC[C@]12C
inactive: [2] | [6]
60.9 µM (active) and inactive: [5]
active: [1] 24.5 µM | [7] 48.8 µM | [10] 38.7 µM

CCOC(=O)/C=C(C)/C=C/C=C(C)/C=C/c1c(C)cc(OC)c(C)c1C
active: [13] 0.531 µM
not listed: [3] | [6] | [9]
inactive: all other assays above

[O-][n+]1ccccc1SSc1cccc[n+]1[O-]
active: [1] 0.164 µM | [4] 4.14 µM | [5] 0.103 µM | [6] 0.058 µM | [10] 0.165 µM | [12] 0.092 µM

CCC(C)Nc1ccc(NC(C)CC)cc1 (stereo not given)
active: [1] 17.7 µM | [5] 31.2 µM | [6] 27.8 µM | [11] 39.3 µM

C=C(C)C(=O)OCC[N+](C)(C)C
not listed: [3] | [4] | [8] | [13]
inactive: all other assays above

CC(C)(C)C(=O)OCOC(=O)[C@@H]1N2C(=O)[C@@H](NC(=O)[C@H](N)c3ccccc3)[C@H]2SC1(C)C
not listed: [3] | [6] | [8] | [12]
inactive: all other assays above

O=C(Nc1cccc(C(F)(F)F)c1)c1cc(Br)cc(Br)c1O
inactive: [13]
active: [1] 2.19 µM | [4] 24.5 µM | [5] 10.9 µM | [6] 1.37 µM | [10] 21.9 µM

O=C1CCCc2c1cc1ccc3cccc4ccc2c1c34
active: [8] 22.2 µM
inactive: [1] | [2] | [4] | [7] | [10] | [11] | [12]
